Records with an inconclusive call do not appear. Calls of active or inactive are those of the source. Calls come from the whole dose curve.
Columns and labels:
[1] = Primary qHTS for inhibitors of SARS-S pseudo-typed particle cell entry (AID 1479145); conditions: SARS-S pseudotyped particle cell entry, luciferase reporter; series mostly up to 57.1 µM; note: nearly all actives have a fitted effect of over 45% in size
[2] = Primary qHTS for Huh7 cytotoxicity: counterscreen for inhibitors of MERS-S pseudotyped particle cell entry (AID 1479147); conditions: cell viability read-out; series mostly up to 57.1 µM
[3] = Primary qHTS for inhibitors of MERS-S pseudo-typed particle cell entry (AID 1479149); conditions: MERS-S pseudotyped particle entry, luciferase; series mostly up to 57.1 µM; note: nearly all actives have a fitted effect of over 60% in size
[4] = Primary qHTS for Vero E6 cytotoxicity: counterscreen for inhibitors of SARS-S pseudo-typed particle cell entry (AID 1479150); conditions: cell viability; series mostly up to 57.1 µM
% is set by controls: 0 for no effect and ±100 for the full control effect.

OCCOCCN1CCN(C2=Nc3ccccc3Sc3ccccc32)CC1
inactive: Potency [1] | Potency [2] | Potency [3] | Potency [4]

C[C@@H]1O[C@@H](OC[C@H]2O[C@@H](Oc3c(-c4ccc(O)c(O)c4)oc4cc(O)cc(O)c4c3=O)[C@H](O)[C@@H](O)[C@@H]2O)[C@H](O)[C@H](O)[C@H]1O
inactive: Potency [1] | Potency [2] | Potency [3] | Potency [4]

Cc1c(C(C)C)c(=O)n(-c2ccccc2)n1C
inactive: Potency [1] | Potency [2] | Potency [3] | Potency [4]

CCOC(=O)c1ccc(OCCN2C[C@H](O)[C@@H](O)[C@H](O)[C@H]2CO)cc1
inactive: Potency [1] | Potency [2] | Potency [3] | Potency [4]

NS(=O)(=O)c1cc(C(=O)NN2C[C@H]3[C@H]4CCC(C4)[C@H]3C2)ccc1Cl
inactive: Potency [1] | Potency [2] | Potency [3] | Potency [4]

Oc1cccc(O)c1
inactive: Potency [1] | Potency [2] | Potency [3] | Potency [4]

Cc1cccc(C)c1NC(=O)CC12CCCN1CCC2
inactive: Potency [1] | Potency [2] | Potency [3] | Potency [4]

CCOC(=O)[C@H](CCc1ccccc1)N[C@H]1CCCN2CCC[C@@H](C(=O)O)N2C1=O
inactive: Potency [1] | Potency [2] | Potency [3] | Potency [4]

NCCNCCNCCNCCN
inactive: outcome [1] inactive [at 11.4 µM] | outcome [2] inactive [at 11.4 µM] | outcome [3] inactive [at 11.4 µM] | activity change, negative = cytotoxicity [4] 1.23% [at 11.4 µM]

O=C(Cn1ccnc1[N+](=O)[O-])NCc1ccccc1
inactive: Potency [1] | Potency [2] | Potency [3] | Potency [4]

OC[C@H]1O[C@@H](Oc2ccc(O)cc2)[C@H](O)[C@@H](O)[C@@H]1O
inactive: Potency [1] | Potency [2] | Potency [3] | Potency [4]

CCCc1nn(C)c2c(=O)[nH]c(-c3cc(S(=O)(=O)N4CCN(C)CC4)ccc3OCC)nc12
inactive: Potency [1] | Potency [2] | Potency [3] | Potency [4]

CCCCOC(=O)c1ccc(O)cc1
inactive: Potency [1] | Potency [2] | Potency [3] | Potency [4]

NS(=O)(=O)c1cc(-c2nn[nH]n2)c(NCc2cccs2)cc1Cl
inactive: Potency [1] | Potency [2] | Potency [3] | Potency [4]

O=C(O)C(S)C(S)C(=O)O (centres undefined)
inactive: Potency [1] | Potency [2] | Potency [3] | Potency [4]

NS(=O)(=O)c1cc2c(cc1C(F)(F)F)NC(Cc1ccccc1)NS2(=O)=O (centres undefined)
inactive: Potency [1] | Potency [2] | Potency [3] | Potency [4]

— PubChem BioAssay (NCATS)
